Tau fibril ThT: inhibitors of human tau fibril formation, thioflavin T binding; P10636; recombinant tau K18 P301L, heparin-induced fibrillization, ThT fluorescence; Potency, µM (titrated, usually from 57.4 µM), most hits filed as inhibitors; actives 2.1% (n = 270,000); further: nearly all actives have a fitted effect of over 55% in size
Target sequence (P10636 561-689 P618L limits assumed): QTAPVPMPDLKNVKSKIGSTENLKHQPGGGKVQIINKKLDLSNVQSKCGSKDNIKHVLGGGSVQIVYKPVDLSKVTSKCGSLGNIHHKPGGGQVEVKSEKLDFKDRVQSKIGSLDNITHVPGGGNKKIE
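Fibril formation assay: tau K18 P301L at 15 uM with trace Alexa 594 label, heparin inducer 20 uM, pH 7 sodium acetate buffer, 37 C for 6 hr; endpoint ThT signal.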
Tau fibril FP: inhibitors of human tau fibril formation | P10636 | K18 P301L tau heparin fibrillization, Alexa594 FP, 6 h | Potency, µM (doses to about 57.7 µM), hits mostly inhibitors | actives 0.39% (n = 280,000) | AID 1468; further: nearly all actives have a fitted effect of over 55% in size
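Human K18 P301L fragment (15 uM unlabeled plus 0.24 uM Alexa 594-labeled) in 100 mM sodium acetate pH 7 with compound, aggregation induced by 20 uM heparin for 6 hr at 37 C. ThT (30 uM) added for 1 hr, then Alexa 594 FP read.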
FBPA coupling cs: coupling enzyme interference in Giardia aldolase counter-screen. actives 0.67% (n = 290,000). AID 2472. coupling enzyme system counterscreen, AmpLite Red fluorescence. activity change, negative = inhibition, % at 58.2 µM, hits read low; in the data active means activity change below about -30%
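Activity here indicates interference with the coupling reaction, not aldolase inhibition. Compounds at 57.5 uM final met coupling enzymes for 10 min at RT; substrate and AmpLite Red detection followed, with a 525/598 nm fluorescence read after 20 min.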
G9a inh: blocks human histone lysine methyltransferase G9a; G9a H3K9 monomethylation, AlphaScreen, 2 h; Potency, µM (doses to about 102 µM), usual class: inhibitors; actives 8.8% (n = 350,000); AID 504332; further: nearly all actives have a fitted effect of over 75% in size
Target sequence (Q96KQ7 913-1193 limits assumed): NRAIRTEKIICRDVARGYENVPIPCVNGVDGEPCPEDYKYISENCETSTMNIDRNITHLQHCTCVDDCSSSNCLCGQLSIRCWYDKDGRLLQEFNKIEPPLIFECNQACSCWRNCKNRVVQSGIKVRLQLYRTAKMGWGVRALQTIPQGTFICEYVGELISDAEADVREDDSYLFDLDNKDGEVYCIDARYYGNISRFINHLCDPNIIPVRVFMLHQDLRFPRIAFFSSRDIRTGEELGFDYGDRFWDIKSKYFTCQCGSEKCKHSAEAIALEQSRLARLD
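AlphaScreen read-out: biotin-H3K9 peptide (500 nM) methylation by 20 nM enzyme with 20 uM SAM, 2 h at room temperature after 15 min compound preincubation; anti-monomethyl H3K9 antibody plus donor/acceptor beads, 10 min dark.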
Tau fluor counter: counter-screen for tau fibril formation inhibitors; tau K18 P301L Alexa594 fluorescence, heparin fibrillization; Potency, µM (doses to about 57.7 µM); actives 0.93% (n = 280,000); further: nearly all actives have a fitted effect of over 55% in size
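Human tau K18 P301L (15 uM unlabeled, 0.24 uM Alexa 594-labeled) in 100 mM sodium acetate pH 7 with 20 uM heparin, 6 hr at 37 C. ThT 30 uM added, 1 hr ambient; Alexa 594 FP and total fluorescence read at 555/632 nm.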
Sfp inh: inhibitors of Bacillus subtilis Sfp phosphopantetheinyl transferase; actives 3.5% (n = 310,000); Potency, µM, most hits filed as inhibitors; Biochemical Sfp PPTase activity, qHTS;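 further: the enzyme is Sfp with the accession as filed and its product quenches rhodamine fluorescence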
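Buffer: 50 mM Hepes-Na pH 7.6, 10 mM MgCl2, 0.01% Nonidet P-40, 0.01% BSA. Enzyme 15 nM, pre-exposed to compound 15 min; substrates then added and fluorescence change tracked over 30 min.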
Numbers stand for hits; i = inactive; ? = inconclusive; nt = no result shown; [ ] = another dose, or the depositor's remark. Only some compounds are listed: those with a hit (about 11% of all), similar ones and a draw of the others. Unless noted, the call rests on the fitted dose curve; in most records, active means well fitted curve in the direction sought with a large enough effect; inconclusive means small, poorly fitted or top-dose-only effect, or another doubt; inactive means no such curve, though single readings can be large; an effect the other way counts as inactive or inconclusive.

SMILES	Tau fibril ThT	Tau fibril FP	FBPA coupling cs	G9a inh	Tau fluor counter	Sfp inh
COc1ccc(OC)c(Nc2nc(C3CC3)nc3c2nnn3Cc2ccccc2)c1	i	i	nt	i	?	i
CC(=O)c1cccc(Nc2nc(-c3ccccc3)cs2)c1	?	?	i	nt	7.9µM[quencher]	i
COc1cccc(C2NC(=O)NC(O)(C(F)(F)F)C2C(=O)c2cccnc2)c1OC (centres undefined)	i	i	i	50µM	i	i
COC(=O)c1ccccc1NC(=O)COC(=O)/C=C/c1ccco1	i	i	i	50.1µM	i	i
COc1cc(C(CC(=O)Nc2cccc(C(C)=O)c2)N2Cc3ccccc3C2=O)cc(OC)c1OC (centres undefined)	i	i	nt	i	i	nt
O=C(CN1CCCCC1)Nc1c2c(nc3ccccc13)N(c1ccccc1)CC2	i	i	i	14µM	i	i
O=C(O)c1ccc(Cn2nnc3sc4c(c3c2=O)CCCC4)cc1	i	i	i	50µM	i	i
Cc1ccc(SCc2nc(-c3ccc(C(=O)NCC(C)c4ccccc4)cc3)oc2C)cc1 (centres undefined)	i	i	nt	i	i	nt
Cc1cc2nc3c(=O)[nH]c(=O)nc-3n(CC(O)C(O)C(O)COP(=O)(O)O)c2cc1C (centres undefined)	?	?	i	?	i	i
CC(C)CSc1nnc(-c2ccccc2)c(-c2ccccc2)n1	i	i	nt	i	i	nt
CC(C)C(NC(=O)/C(=C\c1ccco1)NC(=O)c1ccco1)C(=O)O (centres undefined)	nt	nt	i	40µM	nt	i
CCCCc1nn2c(=O)cc(COC(=O)c3ccccc3NC(=O)C3CCCCC3)nc2s1	i	i	nt	i	i	nt
S=C(Nc1cccc(Cl)c1)NC1CCCCC1	i	i	i	i	i	i
Cc1ccc[n+](CC(=O)Nc2c(Cl)cc(Cl)cc2Cl)c1	i	i	i	i	i[2.34 µM]	i
COc1ccc(Cl)cc1NC(=O)c1cc(C)no1	nt	nt	i	i	nt	i
O=C1C(NS(=O)(=O)c2cccs2)=C(N2CCN(Cc3ccccc3)CC2)C(=O)c2ccccc21	16µM	i	i	13µM	?	i
Cc1cccc(-n2cc(-c3ccccc3)nc2SCC(=O)Nc2ccccc2Cl)c1	i	i	nt	?	i	nt
NC(N)=Nc1ccc(Cl)cc1	i	i	i	nt	i	i
C=CCn1c(-c2ccccc2[N+](=O)[O-])n[nH]c1=S	i	i	i	16µM	i	i
CCCN(Cc1cc2ccc(C)cc2[nH]c1=O)C(=O)c1ccccn1	i	i	-32	32µM	i	?
CCOc1ccc(NC(=O)CN2CCN(CC(=O)Nc3ccc(F)cc3)CC2)cc1	i	i	i	i[12.7 µM]	i	i
CCN(CC)c1cc(C)c2cc(NC(=O)/C=C/c3ccccc3Cl)ccc2n1	3.5µM	i	nt	?	7.9µM[quencher]	nt
COc1ccc(Cl)cc1NC(=O)Cn1c(=O)n(Cc2ccco2)c(=O)c2ccc(C(=O)NC3CCCC3)cc21	i	?	nt	i	i	nt
Cc1cccc(-c2n[nH]c(=S)n2C)c1	i	i	i	28.2µM	i	i
CC(C)c1cnc2c(c1SCC(=O)NCc1ccccc1Cl)c(=O)n(C)c(=O)n2C	i	i	nt	i	i	nt
SMILES	Tau fibril ThT	Tau fibril FP	FBPA coupling cs	G9a inh	Tau fluor counter	Sfp inh
CCOc1ccccc1C(=O)Oc1cc(C)[nH]c(=O)c1[N+](=O)[O-]	nt	nt	i	?	nt	i
CC1(C)C(=O)NCCN1C(=O)CC1C(=O)NCCN1Cc1cccc(C(F)(F)F)c1 (centres undefined)	nt	nt	nt	45µM	nt	i
CC1Sc2ccc(C(=O)Nc3ccc(S(=O)(=O)N(C)C)cc3)cc2NC1=O (centres undefined)	nt	nt	nt	31.6µM	nt	nt
Cc1cc(C(=O)CN2C(=O)NC(CC(C)C)C2=O)c(C)n1-c1ccccc1F (centres undefined)	i	i	i	50µM	i	i
O=Cc1coc2c(ccc3ccccc32)c1=O	nt	nt	i	?	nt	i
Cc1c(CC(=O)NCCc2ccc(Cl)cc2)c(=O)oc2c(C)c3occ(C(C)(C)C)c3cc12	i	i	nt	i	i	nt
COCC(C)n1c(C)cc(C(=O)COC(=O)c2c(C)nn(-c3ccccc3)c2C)c1C (centres undefined)	?	i	i	50µM	i	i
Cc1cc(C)nc(SC2CC(=O)N(c3ccc(Br)cc3)C2=O)n1 (centres undefined)	nt	nt	i	40µM	nt	i
CCCCn1nnc(NC(=S)NC(=O)c2ccc(-c3cccc(Cl)c3Cl)o2)n1	?	i	i	44.7µM	i	?
Cc1ccc(-c2nnc(CCC(=O)NCC3C4CC5CC(C4)CC3C5)o2)s1 (centres undefined)	i	i	i	i	i	i
COc1cc(/C=N/NS(=O)(=O)c2ccc(C)c([N+](=O)[O-])c2)cc([N+](=O)[O-])c1O	nt	nt	i	40µM	nt	i
CC(C)c1ccc(Nc2c([N+](=O)[O-])c(=O)n(C)c3ccccc23)cc1	i	i	i	?	i	i
O=C(CCS(=O)(=O)c1ccccc1)Nc1nnc(C(F)(F)F)s1	nt	nt	i	40µM	nt	i
CC1=CC(=O)C2=C(C)C[C@H](OC(=O)Cc3ccccc3)C3[C@H](OC(=O)[C@H]3C)C12 (some centres undefined)	i	i	i	nt	i	i
CNC(=O)c1sc2nc(-c3ccc(OC)cc3)cn2c1C	i	i	i	50µM	i	i
CCC1(CC)NC(=O)N(CC(=O)NC(=O)NCc2ccccc2)C1=O	nt	nt	i	32µM	nt	i
CCCCCCC1=Cc2cc(OC)c(OC)cc2C(C2(C(=O)OCC)CCCC2=O)O1 (centres undefined)	i[11.5 µM]	i[11.6 µM]	i	nt	i[11.6 µM]	i
CN(C)c1cc(N/N=C/c2ccc(Cl)cc2)nc(N(C)C)n1	14µM	i	i	?	?	?
O=C(NC1CCCCC1)C(=S)NCCc1ccccc1	i	i	i	11.2µM	i	28.2µM
CCSc1nsc(SCC)c1C(N)=O	i	i	i	?	i	i
COC(=O)Cn1c(=O)c2cccn2c2cccnc21	i	i	nt	i	i	nt
c1ccc(CCCN2CCN(c3ccccn3)CC2)cc1	nt	nt	i	40µM	nt	i
COc1ccc(S(=O)(=O)c2cc(NS(=O)(=O)c3ccc(Cl)cc3)c(C)c(C)c2O)cc1	i	?	nt	i	i	nt
COc1cc2c(cc1OC)/C(=C/C(=O)c1ccccc1)NCC2	nt	nt	i	?	nt	i
CCC1(C)Cc2c(sc3nc(NC)n(C)c(=O)c23)CO1 (centres undefined)	?	i	i	32µM	i	?
O=Nc1c(-c2c(O)[nH]c3cc(Br)ccc23)[nH]c2ccccc12	2.24µM	?	i	8.44µM	8.91µM[quencher]	i
CNC(=S)N1N=C(c2ccc(C)cc2)CC1c1cc(OC)ccc1OC (centres undefined)	i	i	i	nt	i	i
CCN1/C(=C\C(C)=O)Sc2ccc(OC)cc21	i	i	i	5µM	i	i
CCc1ccc(NC(=O)CCNS(=O)(=O)c2ccc3c(c2)CCCC(=O)N3)cc1	i	i	nt	i	i	nt

Compound activity deposited in PubChem BioAssay by National Center for Advancing Translational Sciences (NCATS).
